Source: PubChem BioAssay (National Center for Advancing Translational Sciences (NCATS))
Only some compounds are listed: those with a hit (about 18% of all), similar ones and a draw of the others.
Six1-Eya2 blk: blocks human Six1 binding to Eya2; Q15475+O00167; AlphaScreen GST-Six1/His-Eya2 binding, biochemical; hits give low values; activity change, % (no concentration beside the values); 360,000 compounds, 0.56% hits; AID 651725; in the data active = activity change below about -65%; inconclusive = mostly about -30% to -63%
Target sequence (O00167 whole entry, looked up): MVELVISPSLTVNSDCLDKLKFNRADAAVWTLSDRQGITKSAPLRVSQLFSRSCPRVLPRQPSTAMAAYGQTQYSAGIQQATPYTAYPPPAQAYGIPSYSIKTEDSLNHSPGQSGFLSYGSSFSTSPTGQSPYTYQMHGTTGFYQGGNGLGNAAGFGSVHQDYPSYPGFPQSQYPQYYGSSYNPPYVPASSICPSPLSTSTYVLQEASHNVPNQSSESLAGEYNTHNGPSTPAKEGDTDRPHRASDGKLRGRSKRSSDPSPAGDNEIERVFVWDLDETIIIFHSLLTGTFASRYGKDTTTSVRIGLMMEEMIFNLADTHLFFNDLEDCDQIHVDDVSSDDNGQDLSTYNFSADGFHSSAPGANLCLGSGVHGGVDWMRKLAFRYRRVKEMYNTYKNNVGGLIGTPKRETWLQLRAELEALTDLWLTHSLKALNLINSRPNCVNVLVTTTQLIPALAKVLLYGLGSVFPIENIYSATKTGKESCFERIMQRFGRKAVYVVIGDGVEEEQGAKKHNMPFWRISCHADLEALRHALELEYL
Target sequence (Q15475 whole entry, looked up): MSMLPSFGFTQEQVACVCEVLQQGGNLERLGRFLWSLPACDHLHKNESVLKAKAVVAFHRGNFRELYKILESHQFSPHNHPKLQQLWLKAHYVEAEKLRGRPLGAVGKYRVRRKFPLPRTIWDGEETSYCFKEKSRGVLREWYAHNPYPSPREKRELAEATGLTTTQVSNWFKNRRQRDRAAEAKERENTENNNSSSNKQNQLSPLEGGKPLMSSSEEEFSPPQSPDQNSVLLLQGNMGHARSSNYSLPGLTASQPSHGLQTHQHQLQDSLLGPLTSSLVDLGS
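Homogeneous AlphaScreen proximity assay pairing GST-Six1 with His-tagged Eya2 (added as 5X mix: 250 nM and 500 nM) in 50 mM Tris pH 8.0, 300 mM NaCl, 1 mM TCEP. Glutathione donor and nickel acceptor beads; 1 h, 37 °C, dark.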
TDP1 cell CPT: DT40-hTDP1 cell growth loss with CPT; 420,000 compounds, 12% hits; Potency, µM (series often up to 46.2 µM), for inactives: top-dose activity change, negative = growth inhibition, actives largely listed as inhibitors; chicken DT40 Tdp1-/-;hTDP1 cells + 20 nM CPT, ATP luminescence, 48 h; note: potency is the fitted concentration of half-maximal effect; nearly all actives have a fitted effect of over 55% in size
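Chicken DT40 Tdp1-/- cells stably complemented with human TDP1 were seeded at 400 cells/well in medium containing 20 nM camptothecin, exposed to pin-transferred compounds, and grown at 37 °C for at least 48 hr. Viability was read as ATP luminescence.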
TDP1 cell noCPT: qHTS for Inhibitors of human tyrosyl-DNA phosphodiesterase 1 (TDP1): qHTS in cells in absence of CPT; 420,000 compounds, 15% hits; DT40 Tdp1-/- hTDP1 cells, no CPT, ATP luminescence, 48 h; Potency, µM (doses to about 46.2 µM), inactives show top-dose activity change, negative = growth inhibition, hits mostly inhibitors; AID 686978, 2013; note: potency is the fitted concentration of half-maximal effect; nearly all actives have a fitted effect of over 55% in size
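Chicken DT40 Tdp1-/- cells complemented with human TDP1, screened without camptothecin (DMSO vehicle only), 400 cells/well. Compounds pin-transferred, cells incubated at 37 °C for at least 48 hr. Growth read as ATP-dependent luminescence (CellTiter-Glo, 30 min at RT).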
TDP1 inh: inhibitors of human tyrosyl-DNA phosphodiesterase TDP1; Q9NUW8; recombinant TDP1, AlphaScreen DNA substrate cleavage; Potency, µM (titrated, usually from 130 µM), for the others: at the top dose activity change, negative = inhibition, usual class: inhibitors; 350,000 compounds, 0.28% hits; AID 485290; note: potency is the fitted concentration of half-maximal effect; nearly all actives have a fitted effect of over 40% in size
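Tdp1 1 nM final; 15 min RT w/ cpd; substrate 15 nM, 5 min; beads 10 ug/ml, 10 min; AlphaScreen read. Neg ctrl: no enzyme.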
CtBP-E1A blk: CtBP/E1A binding inhibition; 340,000 compounds, 0.49% hits; AlphaScreen GST-E1A/His-CtBP binding, 1536-well; hits give low values; AID 651724; activity change, % (no concentration beside the values); in the data active = activity change below about -65%; inconclusive = mostly about -30% to -63%
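Steps: dispense buffer (Tris pH 8.0, NaCl 300 mM, TCEP 1 mM, BSA, Tween 20); add 5X protein mix (GST-E1A, His-CtBP, 125 nM each); pin 23 nL compound; 2 h at 37 °C, dark; add 5X beads (50 ug/mL); 1 h; read.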
IL-1B inflam inh: inflammasome signaling inhibition, IL-1 beta readout; THP-1 LPS/ATP IL-1B secretion, AlphaLISA, 16 h; hits give low values; activity change, % at 57.5 µM; 360,000 compounds, 4.7% hits; AID 743279; in the data active = activity change below about -50%; inconclusive = mostly about -30% to -49%
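Secreted IL-1B measured by AlphaLISA bead assay after 16 h compound exposure of THP-1 cells; compounds (final up to 57.5 uM) added 1 h before LPS (250 ng/mL) and ATP (1.25 mM) stimulation; lower signal means less secretion.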
Numbers without * were called inactive; ? = inconclusive; . = not tested or not shown; ! = not active in a repeat; [ ] = remark or other dose. Unless noted, calls come from the whole dose curve; as a rule, active = well fitted curve in the direction sought with a large enough effect; inconclusive = small, poorly fitted or top-dose-only effect, or another doubt; inactive = no such curve, though single readings can be large; an effect the other way counts as inactive or inconclusive. % is set by controls: 0 for no effect and ±100 for the full control effect.

SMILES	Six1-Eya2 blk	TDP1 cell CPT	TDP1 cell noCPT	TDP1 inh	CtBP-E1A blk	IL-1B inflam inh
CC1(C)Cc2c(c(N3CCOCC3)nc3sc4c(NN)ncnc4c23)CS1	-1	?	?	-2%	-2	64
COc1ccc2c(c1)c1c(c(=O)n(-c3ccccc3C)c(=O)n1CC(=O)Nc1c(C)cccc1C)n2C	.	7.3µM*	9.2µM*	0%	.	.
CCc1ccc(NC(=O)Cn2c(=O)n(-c3cccc(OC)c3)c(=O)c3c(C)c(C(=O)N(C)C)sc32)cc1	.	1%	-7%	-3%	.	.
Cc1ccc(-c2nn3c(C)nnc3s2)cc1NCc1c(F)cccc1Cl	1	18µM*	18µM*	0%	0	-21
COCCCNC(=S)NNC(=O)c1csc(C)n1	-78*	-24%	?	.	.	18
O=C1NC2(c3ccccc3)NC(=O)NC2(c2ccccc2)N1 (stereo not drawn)	1	5%	2%	.	1	-1
CCCN1C(=O)c2[nH]nc(-c3ccccc3O)c2C1c1cccc(OCc2ccccc2)c1 (stereo not drawn)	.	21µM*	9.2µM*	7%	.	.
Cc1c(C(=O)NCCn2ccc3ccccc32)cccc1[N+](=O)[O-]	-2	-30%	?	1%	0	-24
CCOc1ccc(C(=O)NC(=S)Nc2cccc(NC(=O)c3ccco3)c2)cc1[N+](=O)[O-]	-13	?	15µM*	2%	-14	?
C=CCN(Cc1cc(OC)ccc1OC)C(=O)c1cc2ccc(OC)cc2[nH]1	-14	?	?	.	-1	34
Cc1ccc(C)c(NC(=S)N(Cc2ccco2)C(C)c2cccs2)c1 (stereo not drawn)	4	-5%	11%	5%	2	-3
Cc1cc(C)cc(-n2ccnc2SCC(=O)Nc2ccc3c(c2)OCO3)c1	.	?	21µM*	9%	.	.
Cc1cc(C)c(C)c(S(=O)(=O)N2CCC(C(=O)N3CCCC3)CC2)c1C	-9	-13%	-21%	-1%[56.1 µM]	-23	0
COc1ccccc1CCNC(=O)C(=O)NCCC1CCCCN1S(=O)(=O)c1ccccc1 (stereo not drawn)	-4	?	16µM*	.	-2	-15
CCOC(=O)c1ccc(NC(=O)CSc2nccn2Cc2ccc(OC)cc2)cc1	.	15µM*	?	9%	.	.
Cc1ccc(OC(=O)CCC(=O)NC(C)c2ccccc2)cc1 (stereo not drawn)	0	-4%	-12%	-1%	3	0
O=C(Nc1ccc(NC(=O)c2cccnc2)cc1)c1ccccc1	5	2%	-8%	.	-1	2
C=CCn1c(SCCCc2ccccc2)nc2c1c(=O)[nH]c(=O)n2C	5	?	26µM*	-3%	-7	54
O=C(Cn1ccc2cc(S(=O)(=O)N3CCCCC3)ccc21)NCCc1ccc(Cl)cc1	.	?	?	3%	.	.
Cc1c(NC(=S)NC(NC(=O)C(C)C)C(Cl)(Cl)Cl)c(=O)n(-c2ccccc2)n1C (stereo not drawn)	0	15µM*	15µM*	0%	8	25
O=C(C1CCCCN1S(=O)(=O)c1ccccc1)N1CCCCC1 (stereo not drawn)	0	?	16µM*	2%	-1	21
Cc1ccc(CS(=O)(=O)Cc2ccc(C(=O)NCc3ccco3)o2)cc1	-2	-24%	-21%	2%	-1	14
O=C(CCSc1nccn1Cc1ccccc1)N1CCOCC1	4	-2%	2%	1%	6	20
CN(C)c1ccc(C(=O)/C=C/c2cccnc2)cc1	-9	?	?	.	-3	-16
CCCn1c(SCC(=O)Nc2cc(C)on2)nc2c1c(=O)n(C)c(=O)n2C	0	-27%	-32%	.	9	10
SMILES	Six1-Eya2 blk	TDP1 cell CPT	TDP1 cell noCPT	TDP1 inh	CtBP-E1A blk	IL-1B inflam inh
N#CCNC(=O)c1nn2c(C(F)(F)F)cc(-c3ccccc3)nc2c1Br	-9	0%	18%	.	5	13
COCCn1c(SCC(=O)NNC(=O)c2cc(Cl)ccc2OC)nnc1-c1ccncc1	-7	-13%	-12%	0%	.	-11
Cc1ccc(NC(=S)N(CCCN2CCN(C)CC2)Cc2cccs2)cc1	-5	-1%	-1%	6%	-15	-19
NS(=O)(=O)c1ccc(OC(=O)CNC(=O)OCc2ccccc2)cc1	-2	-3%	-8%	.	-3	-3
COc1cc(C(c2sc3nc(C)nn3c2O)N2CCC3(CC2)OCCO3)cc(OC)c1OC (stereo not drawn)	-2	16µM*	16µM*	2%	-4	6
Cc1ccn2c(Nc3ccc4c(c3)OCO4)c(-c3ccco3)nc2c1	.	23µM*	?	13%	.	.
Cc1[nH]c2ccccc2c1SCCN	-2	?	?	.	-8	-15
Oc1ccccc1C=Nc1ccccc1-c1nc2ccccc2[nH]1	-9	?	16µM*	3%	-7	-3
CCCC(=O)NC1=C(Cl)C(=O)c2ccccc2C1=O	-4	0.65µM*	0.65µM*	.	-4	-101*
CCOC(=O)c1ccc(NC(=S)N(CCCN2CCCC2)Cc2ccco2)cc1	-14	?	?	1%	3	-67*
COC1=C(C)C(=O)C2=C(C1=O)C1C3CC4=C(C(=O)C(OC)=C(C)C4=O)C(CNC(=O)C(C)=O)N3C(C#N)C(C2)N1C (stereo not drawn)	-4	0.041µM*	0.026µM*	.	1	-99*
CCCCn1c(N)c(N(CC)C(=O)c2cc(CC)c(C)s2)c(=O)[nH]c1=O	4	-1%	-7%	1%	-2	0
CCOc1ccc(C(=O)N(Cc2nc(-c3cccc(C)c3)no2)C(C)C)cc1	.	21µM*	?	2%	.	.
COc1ccc(C(=O)CSC2=C(C#N)C3(CCCCC3)C(C#N)=C(N)N2)cc1	-1	?	16µM*	7%	-11	-12
CCOC(=O)[C@]12Cc3c(cc(OC)c(OC)c3OC)[C@H]1N(Cc1ccccc1)C(=O)c1cc(OC)ccc12	-7	?	13µM*	.	-4	.
CCOc1ccccc1NC(=O)C(NCCN(C)C)c1ccccc1 (stereo not drawn)	1	4%	-4%	-10%	8	0
COc1ccc(OC)c(/C(O)=C/C(=O)C(=O)Nc2cc(C)ccc2OC)c1	-5	?	?	2%	1	7
